# DT40 TDP1 no CPT – qHTS for Inhibitors of human tyrosyl-DNA phosphodiesterase 1 (TDP1): qHTS in cells in absence of CPT; DT40 Tdp1-/- hTDP1 cells, no CPT, ATP luminescence, 48 h; Potency, µM (titrated, usually from 46.2 µM), hits mostly inhibitors; 15% of 420,000 active; AID 686978, 2013; further: nearly all actives have a fitted effect of over 55% in size
#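 Stably hTDP1-transfected Tdp1-null chicken DT40 cells were treated with library compounds minus camptothecin and grown for at least 48 hr at 37 °C, after which cellular ATP was quantified by luminescence.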
# HT1080-NT tox – kills 2HG-producing HT-1080-NT fibrosarcoma cells; HT-1080-NT fibrosarcoma viability, CellTiter-Glo ATP luminescence, 48 h; Potency, µM (highest dose often 46.1 µM), usual class: cytotoxic; 1.6% of 360,000 active;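 further: NT is the 2HG producing partner of a matched IDH1 knockdown line; nearly all actives have a fitted effect of over 55% in size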
#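 Viability by CellTiter-Glo luminescence after 48 h compound exposure at 37C of HT-1080-NT cells (750/well, RPMI, 5% FBS). % activity scaled between DMSO wells and medium-only wells, then curve-fitted and categorized by curve class.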
# HT1080 IDH1KD tx – toxicity to HT-1080 IDH1 knockdown cells (counter line); HT-1080 IDH1 knockdown viability, ATP luminescence, 48 h; Potency, µM (series often up to 46.1 µM), actives largely listed as cytotoxic; 2% of 360,000 active
#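 HT-1080-IDH1KD cells (IDH1 knocked down), 750/well in RPMI with 5% FBS, treated with compound 48 h at 37 degrees C. Viability by CellTiter-Glo luminescence, normalised to DMSO and no-cell wells; concentration-response curves classed.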
# 12-LOX inh – inhibitors of human 12S-lipoxygenase ALOX12. P18054. purified 12hLO, xylenol orange hydroperoxide absorbance. Potency, µM (doses to about 108 µM), hits mostly inhibitors. 1.1% of 580,000 active. AID 1671190
# Target sequence (P18054 whole entry, looked up): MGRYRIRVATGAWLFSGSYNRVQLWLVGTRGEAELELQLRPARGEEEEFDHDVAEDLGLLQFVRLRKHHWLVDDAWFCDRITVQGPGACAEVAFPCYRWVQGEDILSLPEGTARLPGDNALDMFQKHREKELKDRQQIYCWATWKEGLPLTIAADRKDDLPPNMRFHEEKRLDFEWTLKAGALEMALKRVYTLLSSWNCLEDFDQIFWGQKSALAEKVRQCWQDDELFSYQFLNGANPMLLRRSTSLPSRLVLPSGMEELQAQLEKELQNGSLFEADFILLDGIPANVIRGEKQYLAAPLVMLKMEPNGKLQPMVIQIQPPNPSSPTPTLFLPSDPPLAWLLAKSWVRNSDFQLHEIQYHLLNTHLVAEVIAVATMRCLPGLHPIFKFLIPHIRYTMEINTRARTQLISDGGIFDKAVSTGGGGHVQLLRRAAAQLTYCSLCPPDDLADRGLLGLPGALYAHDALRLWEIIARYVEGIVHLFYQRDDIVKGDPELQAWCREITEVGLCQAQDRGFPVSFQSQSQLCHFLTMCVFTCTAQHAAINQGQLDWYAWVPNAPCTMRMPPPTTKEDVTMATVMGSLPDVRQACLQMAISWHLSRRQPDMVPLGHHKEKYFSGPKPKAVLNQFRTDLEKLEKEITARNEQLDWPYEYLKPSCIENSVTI
#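 Hydroperoxide product was detected by ferrous iron/xylenol orange as the 573 to 405 nm absorbance ratio. Arachidonic acid at 40 uM (final) was turned over for 30 min at room temperature by 150 nM human 12hLO, pH 7.0 Hepes buffer, after 15 min compound preincubation.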
# TDP1 cell CPT – growth inhibition of DT40 Tdp1-/-;hTDP1 cells with camptothecin (screen for TDP1 inhibitors); chicken DT40 Tdp1-/-;hTDP1 cells + 20 nM CPT, ATP luminescence, 48 h; AID 686979; 12% of 420,000 active; Potency, µM (titrated, usually from 46.2 µM), usual class: inhibitors; further: nearly all actives have a fitted effect of over 55% in size
#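 Cell growth measured by CellTiter-Glo luminescence after a minimum 48 h, 37 C compound exposure with 20 nM CPT in Tdp1-knockout DT40 cells stably expressing hTDP1, seeded 400/well; qHTS titration format.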
# IL-1B inflam inh – inflammasome signaling inhibition, IL-1 beta readout | 4.7% of 360,000 active | activity change, % at 57.5 µM | THP-1 LPS/ATP IL-1B secretion, AlphaLISA, 16 h; active compounds read low | AID 743279; in the data active means activity change below about -50%; inconclusive means mostly about -30% to -49%
#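 THP-1 cells pretreated 1 hr with compounds (up to 57.5 uM final), then stimulated with LPS (250 ng/mL final) plus ATP (1.25 mM final); secreted IL-1B measured by AlphaLISA after 16 hr, decreased signal indicating inhibition.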
# Hits are given with their value; 0 = inactive; ? = inconclusive; - = not tested or not shown; ! = not active in a repeat; [ ] = another dose, or the depositor's remark. The entries come from a sample that favours hits as a whole. Unless noted, the call rests on the fitted dose curve; in most records, active means well fitted curve in the direction sought with a large enough effect; inconclusive means small, poorly fitted or top-dose-only effect, or another doubt; inactive means no such curve, though single readings can be large; an effect the other way counts as inactive or inconclusive.
SMILES,DT40 TDP1 no CPT,HT1080-NT tox,HT1080 IDH1KD tx,12-LOX inh,TDP1 cell CPT,IL-1B inflam inh
CCCCc1ccc(NC(=O)COc2ncnc3ccccc23)cc1,-,-,-,0,-,-
CC(=O)NCCNc1ncnc2ccc(-c3ccccc3Cl)cc12,?,-,-,32µM,0,-
Cn1c(CCNC(=O)c2cccc(F)c2)nc2cc(NC(=O)C3CCCO3)ccc21 (centres undefined),-,-,-,0,-,-
CSc1ncnc2c1ncn2CCCNCc1cccc2ccccc12,?,0,0,0,0,0
CCN(C(=O)CSc1ccccn1)C1CCCCC1,15µM,0,0,0,10µM,0
C[C@@H](NCCCn1ccc(NC(=O)OCc2ccccc2)nc1=O)c1cccc2ccccc12,16µM,0,0,?,?,?
CCOC(=O)C1=NNC(C(=O)c2ccc(C)cc2)C1c1ccc(C)cc1 (centres undefined),16.4µM,0,0,?,?,0
COc1cccc2c1C(=O)c1c(O)c3c(c(O)c1C2=O)C[C@@](O)(C(=O)CO)C[C@@H]3O[C@@H]1C[C@H](N)[C@H](O)[C@H](C)O1,-,-,-,0,-,-
COc1ccc(Nc2nc3ccccc3nc2NS(=O)(=O)c2ccc(Cl)cc2)c(OC)c1,-,-,-,0,-,-
NC(=O)CSc1nc2ccccc2c(=O)n1Cc1ccco1,0,0,0,0,0,0
O=C(NCc1ccc(Cl)c(Cl)c1)c1cc(C2CCCCN2C(=O)c2ccccc2)on1 (centres undefined),13µM,0,0,?,18µM,?
CN(CCc1ccccc1)C(=O)CCC1CCN(c2cc(NC3CC3)ncn2)CC1,-,-,-,0,-,-
Cc1ccc(/C=N/Nc2nc(C(C)(C)C)cs2)o1,?,0,0,0,0,?
CC(C)N(C)c1ncnc2c1ncn2[C@H]1CN(Cc2cccnc2)C[C@@H](CO)O1,0,0,0,0,0,0
C/C(=N\NC(=O)c1sccc1C)c1ccncc1,0,0,0,0,0,?
COc1ccc(Cl)cc1NC(=O)c1nn(-c2ccc(C)cc2)c(=O)n(C)c1=O,0,-,-,0,16µM,-
O=C(Cc1ccccc1)Nc1nccs1,0,0,0,0,0,0
CCOC(=O)/C(=C/c1ccc(OC(=O)c2ccccc2)cc1)C(C)=O,?,0,0,?,18µM,0
COc1cc(OC)c(NC(=O)NCCn2c(C(F)(F)F)nc3ccccc32)cc1Cl,-,-,-,0,-,-
Oc1ccccc1-c1nc(NCC2CCCO2)c2ccccc2n1 (centres undefined),?,?,?,0,?,?
O=C1C(=O)c2cccnc2-c2ncccc21,0.0052µM,1µM,0.58µM,4µM,0.033µM,-108
C/C(=N/NC(=O)c1ccncc1)c1ccccc1,0,0,0,?,0,0
CCOC(=O)c1c(NC(=O)c2cc(=O)c3ccccc3o2)sc(C)c1C,-,-,-,0,-,-
Cn1cc(CN2CCOc3ccc(C(O)C4CCCCC4)cc3C2)cn1 (centres undefined),12µM,-,-,0,?,-
CCC(Cc1ccccc1)NC(=O)c1ccc2nc(N3CCOCC3)sc2c1 (centres undefined),13µM,0,0,0,15µM,0
SMILES,DT40 TDP1 no CPT,HT1080-NT tox,HT1080 IDH1KD tx,12-LOX inh,TDP1 cell CPT,IL-1B inflam inh
CN(C)C(=O)C1CN(C(=O)NC2CCCCC2)CC12CCOCC2 (centres undefined),-,-,-,0,-,-
CCOC(=O)NC(NC(=S)Nc1ccc(OC)cc1)C(Cl)(Cl)Cl (centres undefined),0,0,0,0,0,0
OC[C@@H]1CN(Cc2ccco2)C[C@H](n2cnc3c(N4CCN(c5ccccc5)CC4)ncnc32)O1,23.1µM,0,0,0,23.1µM,0
O=S(=O)(c1cccc(F)c1)N1CCN(c2ncnc3scc(-c4ccc(F)cc4)c23)CC1,12µM,0,0,0,15µM,0
C/C(=N\NC(=O)C1CC1)c1ccc(OC(F)F)cc1OC(F)F,?,0,0,0,0,0
COc1ccccc1C(=O)NC1CC1,-,-,-,0,-,-
CC(=O)OCC(=O)C1(O)CCC2C3CCC4=CC(=O)CCC4(C)C3(Cl)C(O)CC21C (centres undefined),?,0,0,0,?,0
S=c1[nH]nc(COc2ccc(Cl)cc2)n1-c1ccc(Cl)cc1,0,0,?,?,0,0
COc1ccccc1CNS(=O)(=O)c1ccc(-c2cnc(C3CC3)o2)cc1,0.581µM,4.61µM,?,0,0.92µM!,0
CCCCCn1nc(C(=O)N(C)Cc2ccccc2Cl)c2ccccc2c1=O,-,-,-,0,-,-
O=C(Cc1ccccc1[N+](=O)[O-])Nc1nccs1,?,0,0,0,8.2µM,0
CN(C)C(=O)COc1ccccc1C(=O)OCC(=O)Nc1ccc(Oc2ccc(Br)cc2)cc1,11µM,-,-,-,?,-
c1ccc2nc(-c3ccc(N4CCOCC4)cc3)ccc2c1,0,0,0,0,0,0
Cc1ccc(SC(CC(=O)c2ccc(F)cc2)C(=O)O)cc1 (centres undefined),26µM,0,0,0,?,-96
O=C(NCc1ccc(Br)cc1)c1n[nH]c2c1CCCC2,-,-,-,0,-,-
Cc1nccn1CC(=O)N1CCCC(c2ccc(C(=O)O)cc2)C1 (centres undefined),-,-,-,0,-,-
COc1cc(NC(=O)Nc2nc(C(N)Cc3ccc(C(F)(F)F)cc3)cs2)cc(OC)c1OC (centres undefined),12µM,21µM,18µM,?,12µM,0
Cc1cc2oc(C(=O)N(Cc3ccccc3)C3CCS(=O)(=O)C3)c(C)c2cc1C (centres undefined),16.4µM,0,0,0,25.9µM,0
CN(Cc1ccccc1)C(=O)c1[nH]cnc1C(=O)NC1CCN(C(=O)OC(C)(C)C)CC1,?,0,0,0,21µM,0
O=C(Nc1ccc(OCC(F)(F)F)cc1)c1n[nH]c(=O)c2ccccc12,-,-,-,0,-,-
C/C(N)=C(/C#N)C(=O)CSc1nc2ccccc2c(=O)n1CCCOC(C)C,23.1µM,0,0,0,?,?
Cc1ccc(C)c(NC(=O)C(=O)NCC(c2cccnc2)N2CCN(c3ccc(F)cc3)CC2)c1 (centres undefined),4.61µM,-,-,0,4.61µM,-
CCc1cccc2c(C(=O)O)cc(-c3ccnn3CC)nc12,-,-,-,0,-,-
COc1cc2nc(Nc3ccc(C)c(Cl)c3)nc(N)c2cc1OC,?,?,13µM,20µM,?,-94
Cc1ccccc1NC(=O)Cc1nc(COC(=O)c2ccc(S(C)(=O)=O)c([N+](=O)[O-])c2)cs1,3.7µM,?,16µM,-,2.9µM,-102
COc1ccc(COc2ccc3c(C)cc(=O)oc3c2)cc1,?,0,0,0,?,0
CCOC(=O)Cc1csc(NC(=O)c2ccc(N3CCOCC3)cc2[N+](=O)[O-])n1,?,0[9.24 µM],0,?,23.1µM,0
O=C(Nc1ccc(F)cc1)c1cnc(N2CCCCC2)c2ccccc12,-,-,-,0,-,-

# Screens (PubChem BioAssay)
